Measurements reported in PubChem BioAssay (NCATS).
Where “and” joins values, the source holds several entries; their conditions need not be identical. Equal values may be shown once. Records with an inconclusive call do not appear. Entries that show only a call come without a potency. A number with no mark means an inactive call. Calls of active or inactive are those of the source. Unless noted, calls follow the shape of the dose curve; as a rule, active = well fitted curve in the direction sought with a large enough effect; inconclusive = small, poorly fitted or top-dose-only effect, or another doubt; inactive = no such curve, though single readings can be large; an effect the other way counts as inactive or inconclusive.

What was measured:
[1] = molecular target: Calcium and integrin-binding protein 1 (Homo sapiens) (UniProt Q99828); test: Confirmatory qHTS for Identification of Calcium Integrin Binding Protein 1 (CIB1) Competitor (AID 1508617); conditions: CIB1 binding competition assay, biochemical qHTS; series mostly up to 76.6 µM; also: nearly all actives have a fitted effect of over 65% in size; also: potency is read from the fitted curve at half-maximal effect
Chain of Calcium and integrin-binding protein 1 (Homo sapiens) (Q99828 whole entry, looked up): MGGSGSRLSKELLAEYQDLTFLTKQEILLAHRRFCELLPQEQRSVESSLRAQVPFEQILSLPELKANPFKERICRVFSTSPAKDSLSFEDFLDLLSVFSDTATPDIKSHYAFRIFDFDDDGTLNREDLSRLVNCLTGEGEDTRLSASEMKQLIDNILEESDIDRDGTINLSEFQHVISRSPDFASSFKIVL
How it was run: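 FP competition: CIB1-GST (1 uM final) in 5 mM HEPES pH 7.4, 125 mM NaCl, 5 mM CaCl2, 0.01% Tween20 preincubated 15 min RT with compounds (up to 114 uM), then FITC-alphaIIb peptide (100 nM), 15 min RT; Ex 480/Em 540.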

[2] = molecular target: Calcium and integrin-binding protein 1 (Homo sapiens) (UniProt Q99828); test: Primary qHTS for Identification of Calcium Integrin Binding Protein 1 (CIB1) Competitor (AID 1508620); conditions: CIB1-GST / FITC-alphaIIb peptide fluorescence polarization; series mostly up to 114 µM; also: potency is read from the fitted curve at half-maximal effect;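 as to activity change, negative = inhibition: GST tagged CIB1 binding a fluorescein labelled alphaIIb integrin peptide tracer; top concentration of the series differs between compounds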
How it was run: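 CIB1-GST (1 uM final) and compound incubated 15 min at room temperature before adding FITC-alphaIIb peptide tracer (100 nM final). Competition for binding read by fluorescence polarization (ex 480, em 540) after another 15 min at room temperature.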

[3] = Primary qHTS for inhibitors of nuclear receptor binding SET domain protein 2 (NSD2) in an isogenic RCH-ACV NSD2 p.E1099K mutant (9B) (AID 1645876); conditions: RCH-ACV NSD2 E1099K (9B) viability, CellTiter-Glo, 72 h; series mostly up to 44.9 µM; also: potency is read from the fitted curve at half-maximal effect; nearly all actives have a fitted effect of over 70% in size
[4] = Primary qHTS for inhibitors of nuclear receptor binding SET domain protein 2 (NSD2) in an RCH-ACV wild type WT cells (2C) (AID 1645877); conditions: RCH-ACV (leukaemia line) NSD2 WT (2C) viability, CellTiter-Glo, 72 h; series mostly up to 44.9 µM; also: potency is read from the fitted curve at half-maximal effect; nearly all actives have a fitted effect of over 70% in size
[5] = molecular target: Rap guanine nucleotide exchange factor 3 (Homo sapiens) (UniProt O95398); test: Confirmatory qHTS for antagonist of cAMP-regulated guanine nucleotide exchange factor 3 (EPAC1) (AID 1645880); conditions: EPAC1 Rap1B-BODIPY-GDP exchange, fluorescence; series mostly up to 115 µM; also: potency is read from the fitted curve at half-maximal effect; nearly all actives have a fitted effect of over 55% in size
Chain of Rap guanine nucleotide exchange factor 3 (Homo sapiens) (O95398 whole entry, looked up): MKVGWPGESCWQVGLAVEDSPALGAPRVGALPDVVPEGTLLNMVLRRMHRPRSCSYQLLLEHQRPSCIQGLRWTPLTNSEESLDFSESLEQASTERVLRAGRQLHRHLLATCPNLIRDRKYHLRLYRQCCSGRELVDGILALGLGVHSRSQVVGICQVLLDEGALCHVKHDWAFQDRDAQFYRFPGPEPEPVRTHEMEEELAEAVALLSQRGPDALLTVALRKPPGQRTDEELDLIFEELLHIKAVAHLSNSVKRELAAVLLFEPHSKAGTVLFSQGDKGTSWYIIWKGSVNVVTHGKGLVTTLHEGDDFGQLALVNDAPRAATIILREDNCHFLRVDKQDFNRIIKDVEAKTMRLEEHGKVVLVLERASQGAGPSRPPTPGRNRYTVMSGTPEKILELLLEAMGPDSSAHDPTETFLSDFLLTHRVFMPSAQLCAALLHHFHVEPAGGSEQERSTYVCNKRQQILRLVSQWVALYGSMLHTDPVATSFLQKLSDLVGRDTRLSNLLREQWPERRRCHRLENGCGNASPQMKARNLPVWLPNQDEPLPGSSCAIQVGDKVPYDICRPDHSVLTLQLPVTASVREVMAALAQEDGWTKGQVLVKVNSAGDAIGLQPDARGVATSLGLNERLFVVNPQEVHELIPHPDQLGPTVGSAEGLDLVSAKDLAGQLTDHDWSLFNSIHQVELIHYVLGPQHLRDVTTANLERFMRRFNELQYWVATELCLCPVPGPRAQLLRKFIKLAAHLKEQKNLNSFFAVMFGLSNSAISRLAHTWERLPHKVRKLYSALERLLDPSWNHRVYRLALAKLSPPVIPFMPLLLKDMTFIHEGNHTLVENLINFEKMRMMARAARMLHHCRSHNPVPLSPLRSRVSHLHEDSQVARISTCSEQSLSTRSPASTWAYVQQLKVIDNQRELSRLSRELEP
How it was run: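 Released BODIPY-GDP fluoresces less than Rap1-bound BODIPY-GDP; the signal is followed at 480/540 nm at 5-min intervals over 30 min, after 5 min at room temperature. Reactions contain 100 nM EPAC1, 250 nM RAP1B-BODIPY-GDP and 50 uM GDP; results are normalized to ATA and DMSO.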

[6] = molecular target: Rap guanine nucleotide exchange factor 3 (Homo sapiens) (UniProt O95398); test: Confirmatory qHTS for agonist of cAMP-regulated guanine nucleotide exchange factor 3 (EPAC1) (AID 1645881); conditions: EPAC1 Rap1B BODIPY-GDP exchange fluorescence, 100% = cAMP control response; series mostly up to 154 µM;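 also: EPAC1 catalysed release of BODIPY-GDP from Rap1B seen as fluorescence loss; nearly all actives have a fitted effect of over 75% in size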
[7] = molecular target: Rap guanine nucleotide exchange factor 4 (Homo sapiens) (UniProt Q8WZA2); test: Confirmatory qHTS for antagonist of cAMP-regulated guanine nucleotide exchange factor 4 (EPAC2) (AID 1645885); conditions: EPAC2 Rap1B-BODIPY-GDP exchange fluorescence, biochemical; series mostly up to 114 µM; also: potency is read from the fitted curve at half-maximal effect; nearly all actives have a fitted effect of over 25% in size
Chain of Rap guanine nucleotide exchange factor 4 (Homo sapiens) (Q8WZA2 whole entry, looked up): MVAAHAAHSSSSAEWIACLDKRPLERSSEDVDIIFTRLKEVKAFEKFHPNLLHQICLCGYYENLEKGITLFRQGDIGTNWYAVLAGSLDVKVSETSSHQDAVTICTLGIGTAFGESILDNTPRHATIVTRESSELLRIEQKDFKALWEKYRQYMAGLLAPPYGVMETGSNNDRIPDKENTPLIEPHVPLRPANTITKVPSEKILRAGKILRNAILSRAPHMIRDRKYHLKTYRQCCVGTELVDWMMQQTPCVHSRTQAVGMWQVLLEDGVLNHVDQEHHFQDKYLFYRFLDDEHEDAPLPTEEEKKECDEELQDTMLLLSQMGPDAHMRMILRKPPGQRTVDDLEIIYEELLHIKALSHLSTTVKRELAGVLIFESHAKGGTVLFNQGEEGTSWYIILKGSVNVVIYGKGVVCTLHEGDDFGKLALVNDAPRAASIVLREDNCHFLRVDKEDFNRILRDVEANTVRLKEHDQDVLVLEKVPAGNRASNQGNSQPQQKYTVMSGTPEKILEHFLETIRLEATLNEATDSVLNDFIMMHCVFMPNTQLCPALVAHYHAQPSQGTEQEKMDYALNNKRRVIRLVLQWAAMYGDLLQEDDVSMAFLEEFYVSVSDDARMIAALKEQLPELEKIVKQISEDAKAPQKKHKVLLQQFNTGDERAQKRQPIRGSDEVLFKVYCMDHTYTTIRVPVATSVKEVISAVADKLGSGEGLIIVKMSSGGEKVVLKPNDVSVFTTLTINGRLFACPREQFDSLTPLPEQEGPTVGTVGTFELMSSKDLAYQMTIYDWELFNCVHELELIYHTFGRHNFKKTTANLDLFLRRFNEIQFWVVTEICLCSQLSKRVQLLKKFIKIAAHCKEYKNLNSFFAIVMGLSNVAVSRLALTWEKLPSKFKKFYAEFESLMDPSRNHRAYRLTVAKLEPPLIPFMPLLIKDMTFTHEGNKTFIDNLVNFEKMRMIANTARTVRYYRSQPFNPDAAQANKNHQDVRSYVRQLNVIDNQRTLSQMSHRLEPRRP

[8] = molecular target: Rap guanine nucleotide exchange factor 3 (Homo sapiens) (UniProt O95398); test: Counterscreen qHTS for antagonist of cAMP-regulated guanine nucleotide exchange factor 3 (EPAC1) (AID 1645888); conditions: Rap1B-BODIPY-GDP nucleotide exchange, fluorescence; series mostly up to 154 µM
How it was run: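 Rap1B-BODIPY-GDP 250 nM + GDP 50 uM; cpds 7-pt, final 9.74 nM–152 uM (activator mode) or from 7.32 nM upwards (inhibitor mode); RT; FI 480/540 nm at 5 and 30 min, then ± cAMP, reread.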

[9] = molecular target: Cytochrome P450 2D6 (Homo sapiens) (UniProt P10635); test: Cytochrome P450 family 2 subfamily D member 6 (CYP2D6) small molecule antagonists: luciferase biochemical (cell-free) qHTS assay (AID 1645840; active = well fitted curve in the direction sought with a large enough effect in the repeat runs; an effect the other way counts as inactive or inconclusive; also: nearly all actives have a fitted effect of over 55% in size; also: potency is read from the fitted curve at half-maximal effect); conditions: P450-Glo CYP2D6 enzyme, luciferin luminescence, 1 h; series mostly up to 57.4 µM
Chain of Cytochrome P450 2D6 (Homo sapiens) (P10635 whole entry, looked up): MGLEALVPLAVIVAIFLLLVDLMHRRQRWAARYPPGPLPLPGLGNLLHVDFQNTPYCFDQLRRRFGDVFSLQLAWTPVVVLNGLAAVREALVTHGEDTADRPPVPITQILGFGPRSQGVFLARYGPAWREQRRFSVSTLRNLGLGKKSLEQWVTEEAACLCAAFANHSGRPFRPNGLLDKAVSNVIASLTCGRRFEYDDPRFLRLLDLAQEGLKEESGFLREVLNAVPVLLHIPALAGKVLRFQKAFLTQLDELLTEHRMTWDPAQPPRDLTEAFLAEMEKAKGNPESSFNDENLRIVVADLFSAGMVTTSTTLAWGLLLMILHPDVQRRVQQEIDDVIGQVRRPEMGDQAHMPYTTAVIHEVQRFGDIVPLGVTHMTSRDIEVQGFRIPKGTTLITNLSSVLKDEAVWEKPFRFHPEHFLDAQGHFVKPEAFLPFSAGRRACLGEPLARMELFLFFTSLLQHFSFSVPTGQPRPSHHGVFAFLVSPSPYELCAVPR
How it was run: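 P450-Glo CYP2D6 system: proluciferin substrate converted by enzyme to luciferin, read by luminescence proportional to activity. Enzyme-substrate mix with compound 10 min at room temperature, then NADPH regeneration 1 h before detection reagent.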

[10] = molecular target: Cytochrome P450 2C9 (Homo sapiens) (UniProt P11712); test: Cytochrome P450 family 2 subfamily C member 9 (CYP2C9) small molecule antagonists: luciferase biochemical (cell-free) qHTS assay (AID 1645842; active = well fitted curve in the direction sought with a large enough effect in the repeat runs; an effect the other way counts as inactive or inconclusive; also: potency is read from the fitted curve at half-maximal effect; nearly all actives have a fitted effect of over 55% in size); conditions: P450-Glo CYP2C9 enzyme assay, luciferin luminescence; series mostly up to 57.4 µM
Chain of Cytochrome P450 2C9 (Homo sapiens) (P11712 whole entry, looked up): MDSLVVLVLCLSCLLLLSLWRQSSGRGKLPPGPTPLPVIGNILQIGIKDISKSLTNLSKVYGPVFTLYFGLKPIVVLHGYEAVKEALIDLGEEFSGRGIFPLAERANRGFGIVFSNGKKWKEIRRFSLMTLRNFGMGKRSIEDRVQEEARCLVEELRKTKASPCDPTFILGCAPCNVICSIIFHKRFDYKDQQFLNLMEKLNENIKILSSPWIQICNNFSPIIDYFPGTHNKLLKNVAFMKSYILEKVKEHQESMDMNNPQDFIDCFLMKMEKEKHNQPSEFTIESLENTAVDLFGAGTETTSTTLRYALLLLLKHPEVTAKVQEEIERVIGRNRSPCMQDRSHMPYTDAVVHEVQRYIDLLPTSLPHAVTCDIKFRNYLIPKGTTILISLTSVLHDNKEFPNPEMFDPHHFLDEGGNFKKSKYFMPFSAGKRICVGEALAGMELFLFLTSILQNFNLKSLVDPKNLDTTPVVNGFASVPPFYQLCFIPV
How it was run: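 P450-Glo CYP2C9 system: proluciferin substrate with enzyme in mix containing 0.4% BSA, 10 min at room temperature, then NADPH regeneration solution added and incubated 1 h at 37C. Detection reagent stopped reaction; luminescence read after 20 min as RLU.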

[11] = Primary qHTS for inhibitors of La Crosse Virus (LACV) - induced cell death in SH-SY5Y cells (AID 1508616); conditions: SH-SY5Y LACV cytopathicity rescue, ATP luminescence, 6 d; series mostly up to 4.29 µM;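 also: top concentration of the series differs between compounds; higher means more rescue of cells from virus-induced death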
How it was run: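 Screening measures cell viability in LACV-infected SH-SY5Y cultures. Compound was added before virus (0.01 MOI), and ATP was detected by luminescence 6 days later.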

In the case of `O=C(O)CSc1cc(NS(=O)(=O)c2ccc(Br)cc2)c2ccccc2c1O`, the Potency [1] is reported as 12.6 µM (active), the Potency [2] is reported as 44.7 µM (active) and the Potency [3] is reported as 7.28 µM (active). The Potency [4] was 4.09 µM (active), the Potency [5] was 84.9 µM (active) and the outcome [6] was “inactive”. For the same compound, the Potency [7] was 47.8 µM (active) and the outcome [8] was “inactive”.
For `O=C(O)CCc1nccc2c1[nH]c1ccccc12`, the Potency [2] was “inactive”.
In the case of `CC(OC1OCCN(Cc2n[nH]c(=O)[nH]2)C1c1ccc(F)cc1)c1cc(C(F)(F)F)cc(C(F)(F)F)c1` (stereo not given), the Potency [2] is reported as “inactive”.
In the case of `C[C@@H](NC(=O)[C@H](O)c1cc(F)cc(F)c1)C(=O)N[C@@H]1C(=O)N(C)c2ccccc2-c2ccccc21`, the Potency [2] is reported as “inactive”.
For `C/C=C(/C=C(C)/C=C/C=C/C=C(\C)C(=O)C12OC1C(O)(CCO)NC2=O)C(=O)OC` (stereo not given), the Potency [2] was “inactive”.
With `CC(=O)O[C@@H]1[C@@H](O)[C@H](O[C@@H]2[C@@H](O)[C@@H](O)[C@H](O[C@H]3[C@H](O[C@H]4[C@H](O[C@H]5CC[C@@]6(C)C(CC[C@]7(C)C6CC=C6[C@@H]8CC(C)(C)CC[C@]8(C(=O)O)CC[C@]67C)[C@]5(C)CO)O[C@H](CO)[C@@H](O)[C@@H]4O)OC[C@@H](O)[C@@H]3O)O[C@H]2C)OC[C@H]1O` (stereo not given in full) the Potency [2] was “inactive”.
For `CC1(C)CC[C@]2(C(=O)O)CC[C@]3(C)C(=CCC4[C@@]5(C)C[C@@H](O)[C@H](O)[C@@](C)(CO)C5CC[C@]43C)[C@@H]2[C@@H]1O` (stereo not given in full), the Potency [2] was “inactive”.
For `CC12CCC(OC3OC(CO)C(O)C(O)C3OC3OC(CO)C(O)C(O)C3O)CC1CCC1C2CCC2(C)/C(=C3/COC(=O)C3)CCC12O` (stereo not given), the Potency [2] was “inactive”.
In the case of `C=CC(C)(O)CC[C@@H]1[C@@]2(C)CCCC(C)(C)C2CC[C@@]1(C)O` (stereo not given in full), the Potency [2] is reported as “inactive”.
In the case of `CC/C=C\CC1C(=O)C=CC1(CCCCC1CCC(=O)O1)OC(C)=O` (stereo not given), the Potency [2] is reported as “inactive”.
With `CC[C@@H]1C[C@]1(NC(=O)[C@@H]1C[C@@H]2CN1C(=O)[C@H](C(C)(C)C)NC(=O)OCC(C)(C)CCCCc1cccc3c1CN(C3)C(=O)O2)C(=O)NS(=O)(=O)C1CC1` the Potency [2] was “inactive”.
In the case of `C/C=C\NC(=O)C1NC(=O)C(CC(N)=O)NC(=O)C(NC(=O)C(=O)C(C)CC)Cc2ccc(O)c(c2)-c2cccc3c2NC(=O)C3(O)C1O` (stereo not given), the Potency [2] is reported as “inactive”.
With `CCC1C(=O)N(C)c2cnc(Nc3ccc(C(=O)NC4CCN(C)CC4)cc3OC)nc2N1C1CCCC1` (stereo not given) the Potency [1] was “inactive”, the Potency [9] was “inactive” and the Potency [10] was 2.13 µM (active). For the same compound, the Potency [3] was 0.0073 µM (active) and the Potency [4] was 0.0082 µM (active).
For `O=C(NCCCCCCCCNC(=O)C(Cl)Cl)C(Cl)Cl`, the Potency [2] was “inactive”.
With `C[C@@H](c1ccc2nccn2c1)n1nnc2ncc(-c3cnn(C)c3)nc21` the Potency [2] was “inactive”.
With `Oc1cccc(-c2c3nc(c(-c4cccc(O)c4)c4ccc([nH]4)c(-c4cccc(O)c4)c4nc(c(-c5cccc(O)c5)c5ccc2[nH]5)CC4)C=C3)c1` the outcome [11] was “inactive”, the Potency [10] was 11 µM (active) and the Potency [3] was 8.41 µM (active). The Potency [4] was 8.41 µM (active).
With `COc1nc2ccc(Br)cc2cc1[C@@H](c1ccccc1)[C@@](O)(CCN(C)C)c1cccc2ccccc12` the Potency [1] was 89.1 µM (active), the Potency [9] was 7.56 µM (active) and the Potency [4] was 14.5 µM (active).
In the case of `CC1OC(OC2C(O)COC(O[C@@H]3[C@@H](O)[C@@H](O)[C@H](OC4C(OC(=O)[C@]56CCC(C)(C)CC5C5=CCC7[C@@]8(C)C[C@H](O)[C@H](OC9OC(CO)C(O)C(O)C9O)[C@@](C)(CO)C8[C@H](O)C[C@@]7(C)[C@]5(C)CC6)OCC(O)C4O)O[C@H]3C)C2O)C(O)C(O)C1O` (stereo not given in full), the activity change, negative = inhibition [2] is reported as -1.65% [at 12.4 µM].
For `COc1cc2nc(N3CCN(C(=O)COc4c(OC)cccc4C(C)C)CC3)nc(N)c2cc1OC`, the Potency [2] was “inactive”.
For `COc1cc(C#N)ccc1S(=O)(=O)Nc1ccc2c(c1)cc(C)c(=O)n2C`, the Potency [2] was “inactive”.
With `O=C(Nc1ccc(-c2ccc(Cl)c(Cl)c2)cc1)C1=C(O)c2ccccc2S(=O)(=O)N1` the Potency [2] was “inactive”.
For `CC(=O)OCC(=O)[C@@]12O[C@@H]1C[C@H]1[C@@H]3CC=C4C[C@@H](O)CC[C@]4(C)[C@H]3CC[C@@]12C`, the Potency [2] was “inactive”.
For `COc1cc(O)cc(/C=C/c2cccc(O)c2)c1`, the Potency [2] was “inactive”.
For `CC/C(C)=C/C(=O)OC1C(OC2(C)CCC3C(C4C(C)CCC42)C3(C)C)OC(C)C(O)C1O` (stereo not given), the Potency [2] was “inactive”.
In the case of `CCC(C)/C=C(C)/C=C/C1=CC2=CC(=O)C3(C)OC(C)(O)C(C(=O)OC)C3C2=CO1` (stereo not given), the Potency [2] is reported as “inactive”.
For `Cn1sc(=O)n(Cc2ccccc2)c1=O`, the Potency [1] was 7.94 µM (active), the Potency [2] was 8.91 µM (active) and the Potency [3] was 7.28 µM (active) and 18.4 µM (active). The Potency [4] was 2.58 µM (active) and 11.6 µM (active).
